In PubChem BioAssay AID2283127 (EPA ToxCast) one finds outcome and AC50 data, which are given here for two compounds.

By AC50 is commonly meant the midpoint of the concentration-response curve, whichever way the signal moves.

Inconclusive results are not listed. Active and inactive are the calls of the source. Rule for the calls: active = hit-call score of the fitted dose curve at least 0.9, where 1 is the maximum; inconclusive = response in the unintended direction; inactive = score below 0.9.

Chain of human AKT serine/threonine Kinase 3 (AKT3), AKT3 (gene 10000) (Q9Y243 whole entry, looked up): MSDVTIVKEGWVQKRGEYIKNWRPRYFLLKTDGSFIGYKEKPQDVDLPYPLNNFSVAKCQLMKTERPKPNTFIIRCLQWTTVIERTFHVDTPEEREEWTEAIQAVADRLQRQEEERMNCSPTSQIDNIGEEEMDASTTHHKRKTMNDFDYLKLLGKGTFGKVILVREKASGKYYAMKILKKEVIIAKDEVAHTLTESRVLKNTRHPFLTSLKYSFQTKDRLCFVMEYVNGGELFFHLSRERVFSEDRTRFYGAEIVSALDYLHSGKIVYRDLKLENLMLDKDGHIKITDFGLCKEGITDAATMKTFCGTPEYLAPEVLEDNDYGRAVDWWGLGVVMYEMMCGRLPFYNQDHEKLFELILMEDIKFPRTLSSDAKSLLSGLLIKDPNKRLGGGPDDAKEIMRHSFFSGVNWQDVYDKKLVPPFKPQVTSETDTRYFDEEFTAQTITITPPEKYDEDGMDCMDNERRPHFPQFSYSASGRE

The target of the test is human AKT serine/threonine Kinase 3 (AKT3), AKT3 (gene 10000) (UniProt Q9Y243). Description: NVS_ENZ_hAKT3: NovaScreen (NVS) Enzymatic Assay for human AKT serine/threonine Kinase 3 (AKT3). As to the method:
NVS_ENZ_hAKT3 is a biochemical, single-readout assay that uses extracted gene-proteins in a cell-free assay. Measurements were taken 1 hour after chemical dosing in a 384-well plate.NVS_ENZ_hAKT3 is one of one assay component(s) measured or calculated from the NVS_ENZ_hAKT3 assay. It is designed to make measurements of enzyme activity, a form of enzyme reporter, as detected with fluorescence intensity signals by Fluorescence and electrophoretic mobility shift technology.Data from the assay component NVS_ENZ_hAKT3 was analyzed into 1 assay endpoint. This assay endpoint, NVS_ENZ_hAKT3, was analyzed in the positive analysis fitting direction relative to DMSO as the negative control and baseline of activity. Using a type of enzyme reporter, loss-of-signal activity can be used to understand changes in the enzymatic activity as they relate to the gene AKT3. Furthermore, this assay endpoint can be referred to as a primary readout, because this assay has produced multiple assay endpoints where this one serves a enzymatic activity function. To generalize the intended target to other relatable targets, this assay endpoint is annotated to the kinase intended target family, where the subfamily is serine/threonine kinase. […]
With `CN(C)C(=S)SSC(=S)N(C)C`, the compound was called inactive. Turning to `S=C([S-])NCCNC(=S)[S-].[Mn+2]`, the AC50 was 25 µM (active).
